Sampled rows, rich in hits. Any-hit rate of the full collection: about 12%.
JMJD2A Tudor inh – JMJD2A Tudor domain (human) inhibition; O75164; AlphaScreen JMJD2A-Tudor / H3K4me3 peptide binding; Potency, µM (highest dose often 114 µM), for inactives: top-dose activity change, negative = inhibition, most hits filed as inhibitors; hit rate 4.4% among 390,000; AID 504339; also: % is scaled to controls: 0 for no effect and ±100 for the full control effect; nearly all actives have a fitted effect of over 50% in size
BAZ2B inh – BAZ2B (human) inhibition; AID 504333; Q9UIF8; AlphaScreen BAZ2B-H3K14Ac peptide displacement; hit rate 4.4% among 360,000; Potency, µM (titrated, usually from 114 µM), for inactives: at the highest dose activity change, negative = inhibition, hits mostly inhibitors; also: % is scaled to controls: 0 for no effect and ±100 for the full control effect; nearly all actives have a fitted effect of over 60% in size
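Compounds, titrated to a top concentration of 110 uM, were incubated 30 min at room temperature with preformed BAZ2B/acetyl-K14 H3 peptide complex (50 nM each). Proximity signal was measured by AlphaScreen after 20 min with beads.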
Sfp PPTase inh – blocks B. subtilis Sfp PPTase activity | Biochemical Sfp PPTase activity, qHTS | Potency, µM, for the others: largest response in the series, negative = inhibition, hits mostly inhibitors | hit rate 3.5% among 310,000 | AID 1490;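 also: the enzyme is Sfp with the accession as filed and its product quenches rhodamine fluorescence; 0% = enzyme reaction without inhibitor and -100% = no enzyme wells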
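Fluorescence-quenching assay with 15 nM Sfp, 5 uM rhodamine-CoA and 12.5 uM BHQ-2-labelled ybbR peptide in pH 7.6 Hepes/MgCl2 buffer. Enzyme was pre-incubated with compound for 15 min at room temperature. Rate was taken from the 30-min fluorescence change (525/598 nm).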
PLK1 PBD block – PLK1 (human) polo-box domain binding inhibition | P53350 | Plk1 PBD binding of FITC phosphopeptide, fluorescence polarization | Potency, µM, for the others: max response, negative = inhibition, most hits filed as inhibitors | hit rate 2.8% among 360,000 | AID 720504; also: series mostly up to about 57 µM; % is scaled to controls: 0 for no effect and ±100 for the full control effect; nearly all actives have a fitted effect of over 65% in size
HP1b binding inh – blocks HP1-beta chromodomain binding to methylated histone tails. P83916. AlphaScreen HP1-beta / biotin-H3K9me3 peptide binding. Potency, µM (highest dose often 114 µM), inactives show at the top dose activity change, negative = inhibition, usual class: inhibitors. hit rate 0.56% among 390,000. AID 540317; also: nearly all actives have a fitted effect of over 70% in size
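HP1-beta protein (50 nM final) preincubated 30 min at room temperature with biotinylated H3(1-18)K9me3 peptide (50 nM) in PBS pH 7.4, 0.01% Tween-20, then compound added for 30 min. AlphaScreen streptavidin donor/nickel chelate acceptor beads (10 ug/mL final), 30 min dark, luminescence read.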
G9a block – inhibitors of human histone lysine methyltransferase G9a | G9a H3K9 monomethylation, AlphaScreen, 2 h | Potency, µM (series often up to 102 µM), for the others: at the highest dose activity, negative = inhibition, actives largely listed as inhibitors | hit rate 8.8% among 350,000 | AID 504332; also: % is scaled to controls: 0 for no effect and ±100 for the full control effect; nearly all actives have a fitted effect of over 75% in size
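Readings reflect AlphaScreen signal from monomethyl-H3K9 antibody detection. HMT at 20 nM; substrate b-H3K9 500 nM; cofactor SAM 20 uM; 2 h RT reaction; compounds tested as titrations in qHTS with 15 min preincubation.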
Numbers without * were called inactive; ? = inconclusive; nt = no result shown; [ ] = another dose, or the depositor's remark. Calls follow the shape of the dose curve; as a rule, active = well fitted curve in the direction sought with a large enough effect; inconclusive = small, poorly fitted or top-dose-only effect, or another doubt; inactive = no such curve, though single readings can be large; an effect the other way counts as inactive or inconclusive. Potency is read from the fitted curve at half-maximal effect.

SMILES	JMJD2A Tudor inh	BAZ2B inh	Sfp PPTase inh	PLK1 PBD block	HP1b binding inh	G9a block
Cc1cc(C(=O)CSc2nc3ccc(Cl)cc3[nH]2)c(C)n1CC1CCCO1 (stereo not given)	?	?	-1.2%	-11.2%	-24.2%	44.7µM*
O=C(O)C1CCC(C(=O)O)O1 (stereo not given)	44.7µM*	nt	nt	-2.7%	-10.6%[57 µM]	nt
COc1ccc(C(=O)C=Cc2cccs2)c(O)c1	44.7µM*	nt	nt	-2.6%	?	nt
CCCC[n+]1ccn(C2=C([O-])c3ccccc3C(=O)/C2=N\S(=O)(=O)c2ccc(Br)cc2)c1	-12.5%	89.1µM*	-12.2%	-5.3%	18.0%	44.7µM*
Cn1c(-c2ccccc2)cnc1NCc1ccccc1O	28.2µM*	50.1µM*	nt	nt	?	10µM*
CCCN1CNc2c(c(=O)[nH]c(=S)n2CCc2ccc(C)cc2C)C1	-13.6%	nt	nt	nt	33.1%	nt
O=C(CN1C(=O)NC2(CCCCCC2)C1=O)Nc1ccc(Br)cc1Br	-14.4%	-4.1%	nt	-3.5%	19.1%	25.0%[12.7 µM]
CC(NC(=O)COc1ccc(/C=N/NS(=O)(=O)c2ccccc2)cc1)c1ccccc1 (stereo not given)	-2.9%	7.7%	7.8%	-9.0%	23.8%	50.1µM*
Cc1c(C(=O)NNC(=O)c2cccnc2)cccc1[N+](=O)[O-]	-19.2%	nt	nt	-12.4%	21.4%	nt
Cc1nc(SC(C)C(=O)NCC2CCCO2)c2cc(-c3ccccc3)sc2n1 (stereo not given)	-0.7%	-8.5%	nt	-6.5%	51.1%	0.7%[0.501 µM]
COc1ccc(-c2nnc(SCC(=O)NCCc3ccccc3)nc2-c2ccc(OC)cc2)cc1	-8.3%	-11.9%	nt	nt	53.7%	3.8%[59 µM]
Cc1ccnc(SCc2cc(=O)c(OC(=O)c3ccc(Br)o3)co2)n1	-7.5%	-1.1%	-2.0%	-25.9%	49.9%	-7.0%
Cc1cc(Nc2ccc(Cl)cc2)nc(NCc2ccccc2)n1	?	?	20µM*	1.5%	-6.9%	-15.8%[59 µM]
CC(C)OC(=O)C(C)Nc1ccc(F)c(Cl)c1 (stereo not given)	6.6%	6.6%	12.0%	-4.1%	28.4%	41.9%
O=C(O)CSCC(=O)N1CCN(Cc2ccc3c(c2)OCO3)CC1	11.2%	-13.2%	14.2%	1.6%	15.7%	4.6%
CC(=O)n1nc(-c2ccccc2)nc1NCc1ccc(F)cc1	29.3%	31.7%	-14.9%	-5.1%	117.5%	-11.8%[2.33 µM]
O=C(Nc1ccc2c(c1)OCO2)c1ccc(CO)cc1	-15.2%	15.3%	nt	-4.1%	29.8%	5.6%[12.7 µM]
CC(=O)NC[C@@H]1CN(c2ccc(N3CCOCC3)c(F)c2)C(=O)O1	nt	nt	10.8%	nt	nt	22.0%[59 µM]
Cc1cc(C(=O)CN2C(=O)NC(c3ccccc3)(c3ccccc3)C2=O)c(C)n1Cc1ccco1	-26.4%	-35.7%	6.1%	-8.1%	?	-37.3%[59 µM]
Cc1ccnc(NC(=O)C2CCN(S(=O)(=O)c3ccc(C)c(C)c3)CC2)c1	-2.4%	-9.5%	nt	-0.4%	19.8%	10.6%[2.33 µM]
COc1ccc(S(=O)(=O)N2CCCCC2)cc1NC(=O)Cc1sc(C)nc1-c1ccc(F)cc1	-20.5%	3.4%	nt	-12.3%	-4.9%	-27.2%
Nc1nnnn1/N=C/c1ccccc1	?	-1.2%	10.1%	-10.0%	8.9%	11.0%
Cc1ccccc1NC(=O)N1CCN(S(=O)(=O)c2ccccc2)CC1	?	-0.2%	-8.5%	16.8µM*	?	-15.4%
NC(N)=NCCC[C@H](NC(=O)[C@@H](N)Cc1ccc(O)cc1)C(=O)O	nt	nt	7.5%	nt	nt	47.9%[59 µM]
CC(C)c1ccc(CNn2cnnc2)cc1	?	-0.3%	12.1%	26.7µM*	26.5%	-19.0%
SMILES	JMJD2A Tudor inh	BAZ2B inh	Sfp PPTase inh	PLK1 PBD block	HP1b binding inh	G9a block
CCN(CC)Cc1c(NC(=O)c2ccc(OC)cc2)sc2c1CCCC2	-17.3%	-5.4%	nt	nt	4.6%	-8.4%[59 µM]
O=c1[nH]c2cc3c(cc2cc1CN(Cc1cccnc1)C(=S)NCc1ccco1)OCO3	-15.6%	?	39.8µM*	-15.4%	-2.6%	10µM*
Cc1cc(C)c2c(c1)NC(C(=O)O)C1CC=CC21 (stereo not given)	12.6µM*	11.2µM*	89.1µM*	2.99µM*	20µM*	nt
Cc1ccnc(SCC(=O)c2cccc([N+](=O)[O-])c2)n1	-5.9%	-26.4%	50.1µM*	-5.7%	31.8%	22.4µM*
CCCOc1ccc(NC(=O)CC2C(=O)N(c3ccc(C)cc3)C(=O)N2C(C)C)cc1 (stereo not given)	-5.2%	-15.5%	nt	nt	35.1%	-4.4%[59 µM]
CCc1cccc2c(-c3csc(=NC)n3C)c[nH]c12	-31.3%	-31.2%	-15.8%	?	1.5%	50.1µM*
CCOc1ccc(CC(=O)C2C(=O)CCCC2=O)cc1OCC	25.1µM*	?	?	-15.8%	44.9%	11.2µM*
COc1cc(C)c(NC(c2ccccc2)c2ccccc2)cc1OC	44.7µM*	39.8µM*	-5.7%	-4.7%	?	28.2µM*
Cc1ccc(-c2cc3nc(-c4ccccc4)cc(C(F)(F)F)n3n2)cc1	31.8%	4.3%	nt	nt	37.9%	1.6%[59 µM]
O=C(c1ccco1)N1CCN(S(=O)(=O)c2ccc(Br)s2)CC1	-16.3%	-11.7%	?	-14.0%	3.8%	12.6µM*
O=C(CSc1cccc[n+]1[O-])N1CCCCCC1	-6.6%	-1.1%	0.5%	7.2%	16.5%	-31.9%
CCOC(=O)C1=C(O)C(=O)N(c2ccc(S(N)(=O)=O)cc2)C1c1ccc(Cl)cc1 (stereo not given)	-27.2%	?	-6.1%	-12.3%	5.6%	7.2%[0.501 µM]
O=C(NNc1ccccc1C(F)(F)F)c1sccc1Cl	-10.2%	nt	nt	nt	49.7%	nt
O=C(NCC1CCCO1)C(=O)N/N=C/c1ccc(OCc2ccccc2Cl)cc1 (stereo not given)	44.7µM*	nt	nt	?	2.9%	nt
CCCCOc1cc(NCc2ccccc2)c2ncn(C(C)C)c2c1	39.8µM*	nt	nt	-3.9%	?	nt
O=C(N/N=C\c1cccc([N+](=O)[O-])c1O)C1COc2ccccc2O1 (stereo not given)	?	35.5µM*	14.8%	-4.9%	10.8%	-2.7%[59 µM]
Clc1cccc(CNc2nc(-c3cccnc3)nc3ccccc23)c1	?	?	-29.2%	7.5%	-14.5%	44.7µM*
COC(=O)c1ccccc1CSc1nsc(/C=C/N(C)C)c1C#N	50.1µM*	44.7µM*	15.8µM*	9.47µM*	?	-0.3%[2.33 µM]
CC(C)OC(=O)c1ccc(N2CCN(c3ccc(F)cc3)CC2)nc1	?	4.6%	17.6%	26.7µM*	17.0%	25.5%[2.33 µM]
